Assay results as given in PubChem BioAssay AID1645882 (National Center for Advancing Translational Sciences (NCATS), 2021).
Values joined by “and” are separate entries in the source; they are usually repeats but may differ in a detail not shown here. Identical values can stand only once. The campaign covered roughly 16,000 compounds. About 120 (0.75%) were called active. About 4% were inconclusive and are not listed. The entries come from a sample that favours actives as a whole. A call without a number means that no potency is given here. More than one record can exist for a structure, and the calls need not agree. Unmarked numbers belong to inactive results. Calls follow the shape of the dose curve; as a rule, active = well fitted inhibition curve with a large enough effect; inconclusive = small, poorly fitted or top-dose-only effect; inactive = no such curve, though single readings can be large or run the other way.

Each compound was assayed against Rap guanine nucleotide exchange factor 3 (Homo sapiens) (UniProt O95398) (assay: Validation qHTS for antagonist of cAMP-regulated guanine nucleotide exchange factor 3 (EPAC1)). Conditions: EPAC1 Rap1B-BODIPY-GDP exchange, fluorescence; series mostly up to 150 µM.
Rap guanine nucleotide exchange factor 3 (Homo sapiens), sequence (O95398 whole entry, looked up): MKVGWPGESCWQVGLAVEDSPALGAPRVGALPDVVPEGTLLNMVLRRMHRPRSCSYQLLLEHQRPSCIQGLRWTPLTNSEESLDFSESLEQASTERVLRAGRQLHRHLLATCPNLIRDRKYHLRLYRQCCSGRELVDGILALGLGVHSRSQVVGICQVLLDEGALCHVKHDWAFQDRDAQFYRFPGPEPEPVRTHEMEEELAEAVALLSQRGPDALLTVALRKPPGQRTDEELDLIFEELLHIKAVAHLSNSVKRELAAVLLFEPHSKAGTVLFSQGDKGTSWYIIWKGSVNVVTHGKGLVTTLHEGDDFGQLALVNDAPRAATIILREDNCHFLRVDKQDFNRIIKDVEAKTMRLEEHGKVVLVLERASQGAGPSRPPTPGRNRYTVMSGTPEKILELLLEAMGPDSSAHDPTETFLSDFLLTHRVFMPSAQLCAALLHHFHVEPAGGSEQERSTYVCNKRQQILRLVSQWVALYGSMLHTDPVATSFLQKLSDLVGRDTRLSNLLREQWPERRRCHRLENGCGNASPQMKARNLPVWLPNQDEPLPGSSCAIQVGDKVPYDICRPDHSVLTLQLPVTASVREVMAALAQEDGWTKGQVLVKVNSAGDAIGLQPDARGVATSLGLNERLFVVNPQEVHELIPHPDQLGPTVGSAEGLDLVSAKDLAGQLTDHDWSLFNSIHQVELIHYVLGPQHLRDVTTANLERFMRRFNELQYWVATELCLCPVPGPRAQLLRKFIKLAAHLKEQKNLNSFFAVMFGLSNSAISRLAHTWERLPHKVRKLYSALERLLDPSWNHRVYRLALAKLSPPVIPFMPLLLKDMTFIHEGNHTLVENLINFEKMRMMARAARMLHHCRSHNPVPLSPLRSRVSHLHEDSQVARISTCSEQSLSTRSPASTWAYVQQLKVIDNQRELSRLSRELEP
Method in brief: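 EPAC1 (100 nM) mixed with 250 nM RAP1B-BODIPY-GDP and 50 uM GDP; compounds in concentration series, 5 min at room temperature. Fluorescence (ex 480/em 540 nm) read every 5 min for 30 min; normalized to ATA control and DMSO.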
Also: nearly all actives have a fitted effect of over 75% in size.
Potency is read from the fitted curve at half-maximal effect.

| Compound | Potency | activity change, negative = inhibition |
| --- | --- | --- |
| C[C@H](CC[C@@H]1OC1(C)C)C1CC[C@H]2[C@@H]3CC=C4C[C@@H](O)CC[C@]4(C)[C@H]3CC[C@]12C (stereo not given in full) | inactive |  |
| CC1(COc2ccc(CC3SC(=O)NC3=O)cc2)CCCCC1 (stereo not given) | 35.5 µM (active) | 12.3% [at 15.3 µM] |
| CCCN1CCC(=O)N([C@H](CO)Cc2ccccc2)CC1 | inactive |  |
| O=C(c1nc2ncccn2n1)N1CCOc2ccc(C(O)C(c3ccccc3)c3ccccc3)cc2C1 (stereo not given) | inactive |  |
| CC(=O)Oc1cc(OC(C)=O)c2c(c1)OC(c1ccc(OC(C)=O)c(OC(C)=O)c1)C(OC(C)=O)C2 (stereo not given) | inactive |  |
| N#C/C(=C\c1c[nH]c2ccccc12)C(=O)c1ccc(O)c(O)c1 | inactive |  |
| Cc1c(C)c2c(c(C)c1O)CCC(C)(COc1ccc(CC3SC(=O)NC3=O)cc1)O2 (stereo not given) | 100 µM (active) |  |
| CSc1nc(C(=O)NCc2nc(-c3cccc(NC(=O)c4ccc(C)s4)c3)oc2C)cs1 | inactive |  |
| O=C(Nc1cc(C(=O)Nc2ccc(S(=O)(=O)O)cc2S(=O)(=O)O)cc(C(=O)Nc2ccc(S(=O)(=O)O)cc2S(=O)(=O)O)c1)Nc1cc(C(=O)Nc2ccc(S(=O)(=O)O)cc2S(=O)(=O)O)cc(C(=O)Nc2ccc(S(=O)(=O)O)cc2S(=O)(=O)O)c1 | 15.8 µM (active) |  |
| C[C@@H]1C(=O)CC2C(C)(C)CCC[C@]2(C)[C@@]1(O)CCc1ccoc1 (stereo not given in full) | inactive |  |
| CC1COC2=C1C(=O)C(=O)c1c2ccc2c1CCCC2(C)C (stereo not given) | inactive |  |
| C[C@]12C[C@H](O)CC(CO)(CO)C1[C@H](O)C[C@@]13CC4[C@@H](CC12)[C@@]4(C)C3 (stereo not given in full) | inactive |  |
| OC1(c2cccnc2)CCN(Cc2ccc3c(c2)CN(Cc2cc4ccccc4s2)CCO3)CC1 | inactive |  |
| S=C=Nc1ccc(N=C=S)cc1 | inactive |  |
| Nc1ncnc2c1nc(Sc1ccc(Cl)cc1)n2[C@H]1OC2COP(=O)(O)O[C@@H]2C1O (stereo not given in full) | 0.316 µM (active) |  |
| CC(C)=CCCC1(C)C=Cc2c(O)c3c(c(CC=C(C)C)c2O1)OC12C(=CCCC1C(C)(C)O[C@@]2(C/C=C(\C)C(=O)O)C(=O)O)C3=O (stereo not given in full) | 89.1 µM (active) |  |
| CCCc1c(OCCCCc2nn[nH]n2)ccc(C(C)=O)c1O | inactive |  |
| CCCCc1oc2ccccc2c1C(=O)c1cc(I)c(OCCN(CC)CC)c(I)c1 | inactive |  |
| Cc1cnc(-n2ncc(C(=O)NCCN3CCOCC3)c2C2CC2)nc1-c1cccs1 | inactive |  |
| O=C(/C=C/c1ccc(O)c(O)c1)OCCc1ccccc1 | inactive |  |
| Nc1ncnc2c1nc(Cl)n2C1OC(CO)C(O)C1O (stereo not given) | inactive |  |

| Compound | Potency | activity change, negative = inhibition |
| --- | --- | --- |
| CCOc1nc2cccc(C(=O)O)c2n1Cc1ccc(-c2ccccc2-c2nn[nH]n2)cc1 | inactive |  |
| CN(C)C(=O)CCSC(SCCC(=O)O)c1cccc(/C=C/c2ccc3ccc(Cl)cc3n2)c1 (stereo not given) | inactive |  |
| CC(=O)N[C@@H](CSC/C=C(\C)CC/C=C(\C)CC/C=C(\C)CCC=C(C)C)C(=O)O | 56.2 µM (active) | 32.8% [at 15.3 µM] |
| O=C(O)C1=CC(=C(c2ccc(O)c(C(=O)O)c2)c2ccc(O)c(C(=O)O)c2)C=CC1=O | 56.2 µM (active) and 1.58 µM (active) |  |
| COCC(=O)Nc1cc(C(=O)N2CCCC(C(N)=O)C2)cc2nc(-c3ccccc3)n(C)c12 (stereo not given) | inactive |  |
| N#C/C(=C\c1ccc(O)c(O)c1)C(N)=O | inactive |  |
| COc1ccc(-c2coc3cc(O)cc(O)c3c2=O)cc1 | inactive |  |
| O=C(Nc1ccc([N+](=O)[O-])cc1Cl)c1cc(Cl)ccc1O | inactive |  |
| O=C1c2c(O)cccc2[C@H]([C@@H]2O[C@H](CO)[C@@H](O)[C@H](O)[C@H]2O)c2cc(CO)cc(O)c21 | inactive |  |
| N[C@H](C(=O)O)c1cc(O)cc(O)c1 | inactive |  |
| Oc1cc(O)c2c(c1)O[C@H](c1ccc(O)c(O)c1)[C@@H](O)C2 | inactive |  |
| Nc1nc2c(nc(Br)n2C2OC3COP(=O)(O)O[C@@H]3C2O)c(=O)[nH]1 (stereo not given in full) | inactive |  |
| Cc1cc(C(=O)NCc2nc(-c3ccccc3NC(=O)C3CCCO3)oc2C)nc(C)n1 (stereo not given) | inactive |  |
| O=S1(=O)CCO[C@H]2CCCC[C@@H]2N1Cc1ccccc1Br | inactive |  |
| Oc1c(Cl)cc(Cl)cc1Sc1cc(Cl)cc(Cl)c1O | 79.4 µM (active) |  |
| Nc1cc(N)cc(N)c1 | 44.7 µM (active) |  |
| O=c1cc(-c2ccc(O)cc2)oc2cc(O)cc(O)c12 | inactive |  |
| COC(=O)c1c(OCCN2CCCCC2)cc(=O)n2c1CCN(Cc1cccc3nccnc13)CC2 | inactive |  |
| O=C(Nc1ccc(Cl)cc1)Nc1ccc(Cl)c(Cl)c1 | inactive |  |
| Cc1cc2c(C(C)C)c(O)c(O)c(C=O)c2c(O)c1-c1c(C)cc2c(C(C)C)c(O)c(O)c(C=O)c2c1O | 50.1 µM (active) and 39.8 µM (active) and 79.4 µM (active) |  |
| O=C(O)c1cc(O)c2c(c1)[C@H]([C@H]1c3cc(C(=O)O)cc(O)c3C(=O)c3c(O[C@@H]4O[C@H](CO)[C@@H](O)[C@H](O)[C@H]4O)cccc31)c1cccc(O[C@@H]3O[C@H](CO)[C@@H](O)[C@H](O)[C@H]3O)c1C2=O | 100 µM (active) |  |

| Compound | Potency | activity change, negative = inhibition |
| --- | --- | --- |
| Cc1ncc2c(c1CNC(=O)c1ccc3c(c1)OCO3)CCN(C(=O)c1cccc(-n3cccn3)c1)C2 | inactive |  |
| COc1ccc2c(c1OC)C(=O)O[C@H]2C1c2c(cc3c(c2OC)OCO3)CCN1C (stereo not given in full) | inactive |  |
| Nc1ncnc2c1nc(Br)n2[C@@H]1O[C@H]2COP(=O)(O)O[C@@H]2[C@@H]1O | 2.82 µM (active) |  |
| COc1cc(/C=C/C(=O)c2cccs2)cc(OC)c1OC | inactive |  |
| C=C1[C@@H](O)[C@H](CC(C)C)N(Cc2ccccc2Br)S1(=O)=O | 89.1 µM (active) |  |
| COc1ccccc1C1CN(CCNC(=O)c2cscn2)Cc2ccccc2O1 (stereo not given) | inactive |  |
| C=C1c2c(Cl)ccc(O)c2C(O)=C2C(=O)[C@]3(O)C(O)=C(C(N)=O)C(=O)C(N(C)C)C3C(O)C12 (stereo not given in full) | inactive |  |
| Nc1ncnc2c1nc(Br)n2[C@H]1O[C@H]2COP(=O)(O)O[C@H]2[C@@H]1O | 2.51 µM (active) |  |
| O=C(O)c1cc(-c2ccccc2)nc2ccccc12 | inactive |  |
| CCC(C(=O)NC(N)=O)c1ccccc1 (stereo not given) | inactive |  |
| COc1cc(N)c(N)cc1OC | inactive |  |
| CC1CC[C@@]2(C(=O)O)CC[C@]3(C)C(=CCC4[C@@]5(C)CCC(O)C(C)(C)C5CC[C@@]43C)C2C1C (stereo not given in full) | inactive |  |
| NC(C(=O)O)c1cc(O)c(Cl)c(O)c1 (stereo not given) | 56.2 µM (active) |  |
| O=c1c(-c2ccccc2)nc2cnc(Oc3cccc(Cl)c3)nc2n1C[C@H]1CCCO1 | inactive |  |
| O=C(c1cccc(F)c1)N1CCC[C@@]2(CCN(Cc3ccncc3)C2)C1 | inactive |  |
| CCCc1nc(C(C)(C)O)c(C(=O)OCc2oc(=O)oc2C)n1Cc1ccc(-c2ccccc2-c2nn[nH]n2)cc1 | inactive |  |
| CCOc1ccc(S(=O)(=O)O)c2cccnc12 | inactive |  |
| O=C(O)c1cc(N=Nc2ccc(O)c(C(=O)O)c2)ccc1O | inactive |  |
| COc1cc(CN2CCOc3ccc(CN4CCC(O)(c5cccnc5)CC4)cc3C2)cc(OC)c1 | inactive |  |
| COCc1c(C(=O)NC2CCCCC2)cnn1-c1nccc(-c2cc(C)sc2C)n1 | inactive |  |
| COc1cc2c(cc1OC)C1C(=O)c3ccc4c(c3OC1CO2)C=CC(C)(C)O4 (stereo not given) | inactive |  |

| Compound | Potency | activity change, negative = inhibition |
| --- | --- | --- |
| Cc1cccc(CN2CCc3nnc(C(C)NC(=O)C4CCOCC4)n3CC2)c1 (stereo not given) | inactive |  |
| CC(C)=CCC1=C(O)c2ccccc2C(=O)C1=O | inactive |  |
| O=S(=O)(c1ccccc1)N1CCC2(CCCN(c3ccccc3)C2)CC1 | inactive |  |
| O=C(c1cnsn1)N1CCOc2ccc(CN3CCOCC3)cc2C1 | inactive |  |
| Cc1ccc2c(Cl)cc(Cl)c(O)c2n1 | inactive |  |
| COc1c2ccccc2nc2occc12 | inactive |  |
| CCN(CC)CCOC[C@H]1O[C@@H](O)[C@H](OCCN(CC)CC)[C@@H](O)[C@@H]1O | inactive |  |
| Nc1ncnc2c1nc(Br)n2C1OC(CO)C(O)C1O (stereo not given) | inactive |  |
| [N-]=[N+]=Nc1nc2c(N)ncnc2n1C1OC(CO)C(O)C1O (stereo not given) | inactive |  |
| COc1ccc(C(=O)N2CCC3(CC2)CN(c2ncccn2)C3)cc1 | inactive |  |
| COc1ccc(C2Sc3ccccc3N(CCN(C)C)C(=O)[C@@H]2OC(C)=O)cc1 (stereo not given in full) | inactive |  |
| COc1ccc2c(c1)c(CC(=O)O)c(C)n2Cc1ccc(Cl)cc1 | inactive |  |
| O=C(Nc1cccc(F)c1)N1CC[C@@]2(CCCN(C(=O)c3ccco3)C2)C1 | inactive |  |
| CC(C)C[C@@H](CO)N1CCN(Cc2ccccc2)CCC1=O | inactive |  |
| N#Cc1cccc(NC(=O)N2CCC3(CC2)CCN(C(=O)c2cnccn2)CC3)c1 | inactive |  |
| CO[C@@H]1[C@@H](O[C@@H]2O[C@H](C)[C@@H](O[C@H]3C[C@@](C)(O)[C@@H](O)[C@H](C)O3)[C@H](N(C)C)[C@H]2O)[C@@H](CC=O)C[C@@H](C)[C@@H](O[C@@H]2CC[C@H](N(C)C)[C@@H](C)O2)/C=C/C=C/C[C@@H](C)OC(=O)C[C@H]1OC(C)=O | inactive |  |
| O=c1c(O)c(-c2ccc(O)cc2)oc2cc(O)cc(O)c12 | inactive |  |
| O=C(O)CCCc1ccccc1 | inactive |  |
| Cc1ccc2c(c1)C(=O)[C@@]1(O)CCN(c3ccccc3)C1=N2 | inactive |  |
| CC(=O)N[C@@H](CSC/C=C(\C)CCC=C(C)C)C(=O)O | inactive |  |
